From the supplement of paper PMC10849652
Targets with a hit are over-represented here; the source holds about 7,900 in all. About 0.6% of all pairs of compound and target were hits.

Assays:
Test in all cases: log2 fold change, soluble protein after heating vs DMSO (PISA); higher = thermal stabilisation; K562 cells, 10 uM, 30 min; active = over 0.2 and 3.5 SD of the protein, either way, in both replicates (recomputed)
[1] = compound: CC[C@@H]1C(=O)N(C)c2cnc(Nc3ccc(C(=O)NC4CCN(C)CC4)cc3OC)nc2N1C1CCCC1
Outline: (§1)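 K562 cells at 2×10^6 cells/mL were exposed to 10 μM compound for 30 min, then aliquots were heated for 3 min across 48°C-58°C, pooled, and extracted in PBS containing 0.5% NP-40 at 4°C. The supernatant after 21,000xg for 90 min was taken as soluble protein and measured by TMTpro 16plex LC-MS/MS with channel sums equalised. Thermal stability is reported relative to control samples, with values from duplicates. Fold changes are given on a log2 scale.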

[2] = compound: CC[C@@H]1C(=O)N(C)c2cnc(Nc3ccc(C(=O)N[C@H]4CC[C@H](N5CCN(CC6CC6)CC5)CC4)cc3OC)nc2N1C(C)C [volasertib]
Outline: as §1

[3] = compound: CC[C@H](C)N1C=C(C2=C(C=C(C=C21)C3=CN=C(C=C3)N4CCNCC4)C(=O)NCC5=C(C=C(NC5=O)C)C)C
Outline: as §1

[4] = compound: CC[C@H](C)[C@@H](C(=O)N[C@@H]([C@@H](C)O)C(=O)N[C@@H](CC(C)C)C(=O)[C@]1(CO1)C)NC(=O)[C@H]([C@@H](C)CC)N(C)C(=O)C [epoxomicin]
Outline: as §1

[5] = compound: CCn1c(C(=O)N(C2CC2)C2CC2)cc2c3c(ncn3C)c(Nc3cc(C)n(C)n3)nc21
Outline: as §1

[6] = compound: CCn1cc(-c2ccnc3[nH]c(-c4cccc(CN(C)C)c4)cc23)c(-c2ccc(NC(=O)N(C)C)cc2)n1
Outline: as §1

[7] = compound: CN(C)CC(=O)Nc1ccc2[nH]c(=O)c3ccccc3c2c1
Outline: as §1

[8] = compound: CN(CCOC1=CC=C(C=C1)C[C@H]2C(=O)NC(=O)S2)C3=CC=CC=N3 (racemic) [rosiglitazone]
Outline: as §1

[9] = compound: CN1C2=C(C3=C1C(=O)N(N=C3)CC4=CC(=CC=C4)N)SC(=C2)S(=O)C
Outline: as §1

[10] = compound: CN1CCC(CNc2ccc3ncc(-c4cccc(OC(F)(F)F)c4)n3n2)CC1
Outline: as §1

Measured: log2 fold change

PSMC1 (UniProt P62191)
UniProt P62191, sequence (P62191 whole entry, looked up): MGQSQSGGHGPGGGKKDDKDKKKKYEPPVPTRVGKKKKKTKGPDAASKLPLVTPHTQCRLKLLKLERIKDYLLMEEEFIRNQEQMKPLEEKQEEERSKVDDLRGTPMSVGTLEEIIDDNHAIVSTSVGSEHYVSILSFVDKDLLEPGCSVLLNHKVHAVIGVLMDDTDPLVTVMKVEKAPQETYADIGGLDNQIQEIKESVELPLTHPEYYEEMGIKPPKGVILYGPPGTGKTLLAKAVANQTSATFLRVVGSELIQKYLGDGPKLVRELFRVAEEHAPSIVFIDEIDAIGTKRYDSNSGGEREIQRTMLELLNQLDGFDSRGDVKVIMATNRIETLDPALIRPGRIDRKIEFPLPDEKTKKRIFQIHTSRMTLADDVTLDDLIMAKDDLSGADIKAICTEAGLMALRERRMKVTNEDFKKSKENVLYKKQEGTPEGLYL
active: [4] -0.342
inactive: [1] 0.038 | [2] 0.129 | [3] -0.015 | [5] 0.042 | [6] 0.092 | [7] -0.003 | [8] -0.038 | [9] 0.031 | [10] 0.051

PSMC2 (UniProt P35998)
UniProt P35998, sequence (P35998 whole entry, looked up): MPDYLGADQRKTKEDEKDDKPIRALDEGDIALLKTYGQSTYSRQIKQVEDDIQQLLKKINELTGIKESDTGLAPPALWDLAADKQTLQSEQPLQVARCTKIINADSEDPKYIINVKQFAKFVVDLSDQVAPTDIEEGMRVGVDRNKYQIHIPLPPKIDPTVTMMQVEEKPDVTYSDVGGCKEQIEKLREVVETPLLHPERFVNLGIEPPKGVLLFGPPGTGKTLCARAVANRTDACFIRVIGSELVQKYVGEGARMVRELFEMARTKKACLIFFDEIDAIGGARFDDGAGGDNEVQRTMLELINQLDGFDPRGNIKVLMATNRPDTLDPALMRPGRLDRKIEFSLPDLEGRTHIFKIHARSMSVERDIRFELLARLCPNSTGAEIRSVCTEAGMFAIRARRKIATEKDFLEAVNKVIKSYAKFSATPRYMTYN
inactive: [1] 0.042 | [2] 0.169 | [3] -0.019 | [5] 0.012 | [6] 0.024 | [7] -0.018 | [8] -0.044 | [9] 0.023 | [10] 0.039
active: [4] -0.324

PLEKHM2 (UniProt Q8IWE5)
inactive: [1] -0.127 | [2] -0.177 | [3] 0.009 | [4] 0.037 | [5] -0.051 | [6] -0.175 | [7] 0.003 | [8] 0.034 | [9] -0.04
active: [10] -0.357

PLBD1 (UniProt Q6P4A8)
UniProt Q6P4A8, sequence (Q6P4A8 whole entry, looked up): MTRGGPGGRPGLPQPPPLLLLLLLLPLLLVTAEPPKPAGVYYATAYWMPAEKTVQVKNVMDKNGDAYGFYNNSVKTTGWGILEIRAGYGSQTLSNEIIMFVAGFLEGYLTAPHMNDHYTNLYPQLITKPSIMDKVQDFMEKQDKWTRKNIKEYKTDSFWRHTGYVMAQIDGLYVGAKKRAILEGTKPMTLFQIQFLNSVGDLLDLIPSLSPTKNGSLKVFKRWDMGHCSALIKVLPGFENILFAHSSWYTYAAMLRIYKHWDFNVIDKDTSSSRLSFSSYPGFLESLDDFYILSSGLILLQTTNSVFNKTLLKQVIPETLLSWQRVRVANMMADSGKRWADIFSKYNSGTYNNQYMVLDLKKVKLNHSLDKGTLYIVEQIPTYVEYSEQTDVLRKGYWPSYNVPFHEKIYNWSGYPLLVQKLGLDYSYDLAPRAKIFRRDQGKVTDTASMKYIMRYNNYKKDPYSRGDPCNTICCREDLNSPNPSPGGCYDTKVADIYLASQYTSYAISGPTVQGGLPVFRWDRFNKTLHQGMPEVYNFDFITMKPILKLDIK
active: [10] -0.352
inactive: [1] -0.063 | [2] -0.076 | [3] -0.022 | [4] -0.016 | [5] -0.005 | [6] -0.028 | [7] 0.088 | [8] -0.049 | [9] -0.01

POLR2A (UniProt P24928)
inactive: [1] 0.093 | [2] -0.034 | [3] 0.006 | [4] 0.004 | [5] -0.058 | [6] 0.022 | [7] 0.041 | [8] 0.007 | [9] -0.052 | [10] 0.156

PCTP (UniProt Q9UKL6)
UniProt Q9UKL6, sequence (Q9UKL6 whole entry, looked up): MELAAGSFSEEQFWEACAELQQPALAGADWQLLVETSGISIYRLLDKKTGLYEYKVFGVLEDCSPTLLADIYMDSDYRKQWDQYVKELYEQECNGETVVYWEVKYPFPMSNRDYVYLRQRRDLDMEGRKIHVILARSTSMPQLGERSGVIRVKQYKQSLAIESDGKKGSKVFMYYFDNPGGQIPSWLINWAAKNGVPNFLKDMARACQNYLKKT
active: [10] -0.279
inactive: [1] -0.017 | [2] -0.012 | [3] -0.067 | [4] 0.039 | [5] -0.058 | [6] -0.055 | [7] -0.005 | [8] 0.025 | [9] -0.011

PDSS2 (UniProt Q86YH6)
UniProt Q86YH6, sequence (Q86YH6 whole entry, looked up): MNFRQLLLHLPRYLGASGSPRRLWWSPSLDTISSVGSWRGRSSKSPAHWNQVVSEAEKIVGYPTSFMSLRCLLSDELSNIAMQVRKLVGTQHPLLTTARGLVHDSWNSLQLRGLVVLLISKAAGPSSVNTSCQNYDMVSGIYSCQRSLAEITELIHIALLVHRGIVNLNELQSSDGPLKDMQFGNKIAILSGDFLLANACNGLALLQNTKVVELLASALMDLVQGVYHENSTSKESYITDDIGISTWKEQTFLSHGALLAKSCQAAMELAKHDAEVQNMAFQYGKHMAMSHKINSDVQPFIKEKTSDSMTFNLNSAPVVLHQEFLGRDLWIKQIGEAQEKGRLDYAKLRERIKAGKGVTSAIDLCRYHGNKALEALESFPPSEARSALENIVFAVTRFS
inactive: [1] 0.021 | [2] 0.016 | [3] 0.12 | [4] 0.024 | [5] 0.048 | [6] -0.069 | [7] 0.05 | [8] 0.055 | [9] 0.02 | [10] 0.018

PYGL (UniProt P06737)
active: [2] -0.262
inactive: [1] -0.091 | [3] 0.008 | [4] -0.02 | [5] -0.081 | [6] 0.016 | [7] -0.001 | [8] 0.018 | [9] -0.006 | [10] 0.029

PMM2 (UniProt O15305)
UniProt O15305, sequence (O15305 whole entry, looked up): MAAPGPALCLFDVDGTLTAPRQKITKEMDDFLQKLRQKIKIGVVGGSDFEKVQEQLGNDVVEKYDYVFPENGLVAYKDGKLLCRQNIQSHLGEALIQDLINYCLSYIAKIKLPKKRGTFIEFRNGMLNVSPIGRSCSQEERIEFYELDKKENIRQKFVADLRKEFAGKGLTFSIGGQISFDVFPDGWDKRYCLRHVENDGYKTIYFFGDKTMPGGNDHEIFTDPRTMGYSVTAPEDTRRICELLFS
inactive: [1] -0.03 | [2] -0.021 | [3] 0.026 | [4] -0.021 | [5] -0.003 | [6] -0.002 | [7] -0.049 | [8] 0.037 | [9] -0.076 | [10] -0.049

POLA1 (UniProt P09884)
UniProt P09884, sequence (P09884 whole entry, looked up): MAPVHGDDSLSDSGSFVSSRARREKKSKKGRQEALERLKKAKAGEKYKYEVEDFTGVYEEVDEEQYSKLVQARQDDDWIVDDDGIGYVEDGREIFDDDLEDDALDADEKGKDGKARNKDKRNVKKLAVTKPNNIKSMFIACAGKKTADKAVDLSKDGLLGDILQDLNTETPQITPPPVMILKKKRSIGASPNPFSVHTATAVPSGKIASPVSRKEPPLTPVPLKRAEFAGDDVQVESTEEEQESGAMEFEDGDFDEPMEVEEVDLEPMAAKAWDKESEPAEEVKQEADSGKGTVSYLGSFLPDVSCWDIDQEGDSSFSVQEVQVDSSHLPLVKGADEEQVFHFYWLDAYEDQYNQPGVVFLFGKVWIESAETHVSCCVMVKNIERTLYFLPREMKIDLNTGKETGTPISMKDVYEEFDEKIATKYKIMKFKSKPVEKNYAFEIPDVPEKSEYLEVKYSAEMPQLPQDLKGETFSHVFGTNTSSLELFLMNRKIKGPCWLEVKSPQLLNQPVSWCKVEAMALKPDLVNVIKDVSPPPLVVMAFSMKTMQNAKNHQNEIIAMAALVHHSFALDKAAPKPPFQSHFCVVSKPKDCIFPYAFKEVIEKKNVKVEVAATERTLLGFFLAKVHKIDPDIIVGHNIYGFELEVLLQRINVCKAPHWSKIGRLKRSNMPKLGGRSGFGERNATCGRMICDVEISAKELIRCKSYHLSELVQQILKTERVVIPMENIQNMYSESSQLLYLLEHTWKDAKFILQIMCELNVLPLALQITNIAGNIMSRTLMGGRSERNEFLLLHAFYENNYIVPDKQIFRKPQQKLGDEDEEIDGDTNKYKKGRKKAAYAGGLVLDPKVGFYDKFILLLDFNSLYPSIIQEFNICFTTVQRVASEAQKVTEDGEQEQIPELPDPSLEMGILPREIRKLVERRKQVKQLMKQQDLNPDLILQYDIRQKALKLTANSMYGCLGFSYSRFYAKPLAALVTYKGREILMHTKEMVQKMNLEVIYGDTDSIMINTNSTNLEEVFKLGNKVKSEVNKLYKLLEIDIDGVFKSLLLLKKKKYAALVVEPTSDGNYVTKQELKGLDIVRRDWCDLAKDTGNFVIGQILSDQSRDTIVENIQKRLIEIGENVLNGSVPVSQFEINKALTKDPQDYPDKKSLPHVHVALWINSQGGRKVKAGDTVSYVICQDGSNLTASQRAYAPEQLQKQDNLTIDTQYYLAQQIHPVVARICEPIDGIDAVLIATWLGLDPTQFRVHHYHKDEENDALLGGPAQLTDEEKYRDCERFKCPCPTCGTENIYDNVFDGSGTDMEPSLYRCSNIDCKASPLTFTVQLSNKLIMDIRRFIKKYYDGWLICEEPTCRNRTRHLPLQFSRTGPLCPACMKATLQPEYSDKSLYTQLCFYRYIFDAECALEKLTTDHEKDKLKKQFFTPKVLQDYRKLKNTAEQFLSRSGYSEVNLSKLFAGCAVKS
inactive: [1] -0.048 | [3] 0.059 | [4] 0.045 | [5] -0.014 | [6] -0.089 | [7] 0.032 | [8] 0.046 | [9] -0.012 | [10] -0.163
active: [2] -0.466

PTGR2 (UniProt Q8N8N7)
active: [1] 1.1 | [2] 1.27
inactive: [3] 0.154 | [4] -0.006 | [5] 0.244 | [6] -0.117 | [7] 0.181 | [8] -0.009 | [9] 0.025 | [10] -0.278

POLR2I (UniProt P36954)
inactive: [1] 0.209 | [2] 0.232 | [3] 0.055 | [4] 0.007 | [5] 0.017 | [6] -0.208 | [7] -0.107 | [8] -0.107 | [9] -0.009 | [10] 0.202

POLR2M (UniProt P0CAP2)
UniProt P0CAP2, sequence (P0CAP2 whole entry, looked up): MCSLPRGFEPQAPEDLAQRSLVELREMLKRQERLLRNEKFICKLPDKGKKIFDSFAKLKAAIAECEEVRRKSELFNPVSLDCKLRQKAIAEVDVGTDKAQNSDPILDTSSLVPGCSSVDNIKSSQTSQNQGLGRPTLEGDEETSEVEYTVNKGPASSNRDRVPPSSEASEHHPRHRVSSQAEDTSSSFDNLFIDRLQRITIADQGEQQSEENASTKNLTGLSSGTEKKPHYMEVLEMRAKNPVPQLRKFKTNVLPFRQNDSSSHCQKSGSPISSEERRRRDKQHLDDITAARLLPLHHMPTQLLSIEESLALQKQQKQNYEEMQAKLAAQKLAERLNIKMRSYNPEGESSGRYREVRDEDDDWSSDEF
inactive: [1] 0.084 | [2] 0.026 | [3] 0.013 | [4] -0.018 | [5] -0.022 | [6] 0.034 | [7] 0.004 | [8] 0.045 | [9] -0.028 | [10] 0.037

PARN (UniProt O95453)
UniProt O95453, sequence (O95453 whole entry, looked up): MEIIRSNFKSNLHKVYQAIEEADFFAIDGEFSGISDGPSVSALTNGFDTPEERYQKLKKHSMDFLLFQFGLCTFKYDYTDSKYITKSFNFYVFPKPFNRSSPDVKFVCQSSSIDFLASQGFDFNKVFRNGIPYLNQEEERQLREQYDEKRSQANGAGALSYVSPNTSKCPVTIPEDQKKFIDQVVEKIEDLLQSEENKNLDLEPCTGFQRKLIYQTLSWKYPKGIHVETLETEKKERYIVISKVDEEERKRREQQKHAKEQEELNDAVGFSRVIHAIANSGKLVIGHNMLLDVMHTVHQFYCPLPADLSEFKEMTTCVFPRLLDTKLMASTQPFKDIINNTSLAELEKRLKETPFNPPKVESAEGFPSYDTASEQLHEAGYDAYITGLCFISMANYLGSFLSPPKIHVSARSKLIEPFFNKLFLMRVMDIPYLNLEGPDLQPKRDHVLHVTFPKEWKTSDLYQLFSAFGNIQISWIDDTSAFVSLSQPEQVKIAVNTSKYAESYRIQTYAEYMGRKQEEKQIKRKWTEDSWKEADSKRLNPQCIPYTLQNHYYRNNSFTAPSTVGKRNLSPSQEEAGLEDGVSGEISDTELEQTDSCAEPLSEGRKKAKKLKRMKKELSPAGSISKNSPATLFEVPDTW
inactive: [1] -0.146 | [3] 0.059 | [4] 0.051 | [5] -0.021 | [6] -0.076 | [7] 0.017 | [8] 0.017 | [9] -0.057 | [10] -0.196
active: [2] -0.401

PPP4R3B (UniProt Q5MIZ7)
active: [2] -0.284
inactive: [1] -0.052 | [3] 0.05 | [4] -0.011 | [5] -0.03 | [6] -0.074 | [7] -0.001 | [8] 0.06 | [9] -0.074 | [10] -0.15
